Source: PubChem
Cycloheximide cs: counter-screen for Shiga toxin inhibitors: cycloheximide protein synthesis inhibition. max response, %. cell reporter, cycloheximide protein synthesis inhibition counterscreen. 300,000 compounds, 12% hits; in the data active = max response mostly above about 13%, no sharp cut-off; inactive = mostly below about 14%; also: read at 38.3 µM for the half of the compounds with a filed dose
Pf growth 96h: P. falciparum growth inhibition at 96 hours | P. falciparum luciferase reporter growth, 96 h | 320,000 compounds, 6.9% hits | Potency, µM (top dose mostly 28.7 µM), actives largely listed as inhibitors
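Two parasite generations (96 h, 37 C, 5% CO2) of compound exposure in infected erythrocytes (0.05% parasitemia, 2% hematocrit). Luciferase-reporter P. falciparum; decreased luminescence indicates inhibited growth, aimed at apicoplast-acting delayed death.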
LASV entry inh: Lassa virus entry inhibition. Lassa virus pseudotype entry inhibition, cell reporter. Potency, µM (highest dose often 37.9 µM), hits mostly inhibitors. 300,000 compounds, 1.2% hits. AID 540256; calls by dose curve; tested in HEK293 cells; also: nearly all actives have a fitted effect of over 50% in size
Pf growth 48h: P. falciparum growth inhibition at 48 hours (one generation) | P. falciparum luciferase growth in erythrocytes, 48 h | Potency, µM (top dose mostly 28.7 µM), most hits filed as inhibitors | 310,000 compounds, 5.9% hits
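Firefly luciferase activity from engineered P. falciparum reports growth; inhibitors lower the luminescent signal. Cultures contained 2% hematocrit erythrocytes at 0.1% final parasitemia.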
Shiga inhibitor: Shiga toxin inhibition. Vero cells, Shiga toxin protein synthesis inhibition reporter. inhibition, % at 38.7 µM. 290,000 compounds, 9.2% hits. AID 2315; in the data active = inhibition mostly above about 28%, no sharp cut-off; inactive = mostly below about 43%
Marburg entry inh: Marburg virus entry inhibition. Marburg virus pseudotyped entry inhibition, cell reporter. Potency, µM (top dose mostly 37.8 µM), most hits filed as inhibitors. 300,000 compounds, 1.8% hits; calls by dose curve; tested in HEK293 cells
A number is an active result; ! = not confirmed by another sample; [ ] = remark or other dose. Only some compounds are listed: those with a hit (about 19% of all), similar ones and a draw of the others. Unless noted, calls follow the shape of the dose curve; as a rule, active = well fitted inhibition curve with a large enough effect; inconclusive = small, poorly fitted or top-dose-only effect, or another doubt; inactive = no such curve, though single readings can be large or run the other way.

Results for O=C(CSc1ncnc2nc[nH]c12)c1ccc2ccccc2c1 ?
Cycloheximide cs: 33; Pf growth 96h: 5.2µM; LASV entry inh: inactive; Pf growth 48h: inactive; Shiga inhibitor: 42; Marburg entry inh: inconclusive

What do the screens show for `Cc1cc(C(=O)CSc2nc3ccccc3c(=O)n2C)c(C)n1CC1CCCO1` (centres undefined)?
Cycloheximide cs: inactive; Pf growth 96h: inconclusive; Pf growth 48h: inactive; Shiga inhibitor: inactive

Results for CC1CCc2c(sc(NC(=O)c3ccc(N4C(=O)CCC4=O)cc3)c2C(N)=O)C1 (centres undefined) ?
Pf growth 96h: inconclusive; Pf growth 48h: inactive

How did Cc1cc(SCC(=O)Nc2nsc(-c3ccc(C(C)(C)C)cc3)n2)nc2ccccc12 do in these assays?
LASV entry inh: inactive; Marburg entry inh: inactive

What do the screens show for `Cc1ccc(C)c(N2CCN(C(=O)CCCn3c(=S)[nH]c4cc5c(cc4c3=O)OCO5)CC2)c1`?
Cycloheximide cs: inactive; Pf growth 96h: inconclusive; LASV entry inh: inactive; Pf growth 48h: 12µM; Shiga inhibitor: inactive; Marburg entry inh: inconclusive

What do the screens show for `O=C(CSc1nnc(-c2ccccc2)c(-c2ccccc2)n1)NCC1CCCO1` (centres undefined)?
LASV entry inh: inconclusive; Marburg entry inh: inactive

How did CC(C)Cc1nnc(NC(=O)CSc2nc(N)cc(=O)[nH]2)s1 do in these assays?
Cycloheximide cs: inactive; LASV entry inh: inactive; Pf growth 48h: inactive; Shiga inhibitor: inactive; Marburg entry inh: inactive

How did Fc1ccc(-c2csc3ncnc(Cl)c23)cc1 do in these assays?
Cycloheximide cs: inactive; Pf growth 96h: inconclusive; LASV entry inh: inactive; Pf growth 48h: 0.23µM; Shiga inhibitor: inactive; Marburg entry inh: inactive

Results for O=C(NNC(=S)Nc1ccccc1)Nc1ccccc1 ?
Cycloheximide cs: 34; Pf growth 96h: inactive; LASV entry inh: inconclusive; Pf growth 48h: inactive; Shiga inhibitor: 88; Marburg entry inh: inactive

What do the screens show for `Clc1ccc(C2=NNC(=NCC3CCCO3)SC2)cc1` (centres undefined)?
Cycloheximide cs: 60.5; Pf growth 96h: inconclusive; LASV entry inh: inactive; Pf growth 48h: inactive; Shiga inhibitor: 160.0; Marburg entry inh: inactive

Results for CCN(CC(=O)Nc1cccc(S(=O)(=O)N2CCCC2)c1)CC(=O)Nc1ccccc1OC ?
Cycloheximide cs: inactive; Pf growth 96h: 9.3µM; LASV entry inh: inactive; Pf growth 48h: inconclusive; Shiga inhibitor: inactive; Marburg entry inh: inconclusive

Results for Cc1ccccc1Nc1c(-c2ccc(Cl)cc2)nc2c(C)cccn12 ?
LASV entry inh: inactive; Marburg entry inh: inconclusive

What do the screens show for `CCOC(=O)C(C)=NNC(C)=O`?
Marburg entry inh: inactive

What do the screens show for `Cc1cc2oc(C(=O)Nc3ccc(S(=O)(=O)Nc4ncccn4)cc3)c(C)c2cc1Cl`?
Cycloheximide cs: inactive; Pf growth 96h: inconclusive; LASV entry inh: inactive; Pf growth 48h: inactive; Shiga inhibitor: inactive; Marburg entry inh: inactive

How did CC(=O)N1CCc2cc(S(=O)(=O)NCCC(=O)NC3CCCCCC3)ccc21 do in these assays?
Cycloheximide cs: inactive; Pf growth 96h: inactive; Pf growth 48h: inactive; Shiga inhibitor: inactive

Results for Cc1ccc(OCCCC(=O)Nc2nc3ccccc3[nH]2)cc1 ?
Cycloheximide cs: inactive; Pf growth 96h: inconclusive; Pf growth 48h: inactive; Shiga inhibitor: inactive; Marburg entry inh: inactive

What do the screens show for `CCn1c(SCC(=O)N2CC(C)OC(C)C2)nc2c([nH]c3ccccc32)c1=O` (centres undefined)?
Cycloheximide cs: inactive; Pf growth 96h: inconclusive; LASV entry inh: inactive; Pf growth 48h: 6.6µM; Shiga inhibitor: inactive; Marburg entry inh: inactive

How did O=c1c2ccccc2nc(SCc2ccccc2)n1Cc1ccco1 do in these assays?
Cycloheximide cs: 36; Pf growth 96h: inactive; LASV entry inh: inactive; Pf growth 48h: inconclusive; Shiga inhibitor: inactive; Marburg entry inh: inactive

What do the screens show for `COc1cc(CCC(=O)N2CCN(S(=O)(=O)c3ccc(C)cc3)CC2)cc(OC)c1OC`?
Pf growth 96h: inconclusive; LASV entry inh: inactive; Pf growth 48h: 5.22µM; Marburg entry inh: inactive

Results for C=CCc1cc(Cl)ccc1OCCCNCCO ?
Cycloheximide cs: inactive; Pf growth 96h: inactive; Pf growth 48h: 9.3µM; Shiga inhibitor: inactive

Results for Cc1ccc(NC(=O)CCl)cc1S(=O)(=O)N1CCCCCC1 ?
Cycloheximide cs: inactive; Pf growth 96h: 9.3µM; LASV entry inh: inactive; Pf growth 48h: inactive; Shiga inhibitor: inactive; Marburg entry inh: inconclusive

Results for COc1ccc([C@H]2CC(=O)C=C(c3ccc(C)c4ccccc34)C2)cc1 ?
Pf growth 96h: 1.17µM; Pf growth 48h: inconclusive

What do the screens show for `COc1ccc(OCc2cc(C(=O)N(C)Cc3nnc(C)o3)no2)c(Cl)c1`?
Cycloheximide cs: 29; Pf growth 96h: inactive; Pf growth 48h: inactive; Shiga inhibitor: 111

Results for COC(=O)c1ccc(/C=N/N2CCN(Cc3ccc(Cl)cc3)CC2)cc1 ?
Cycloheximide cs: inactive; Pf growth 96h: inactive; Pf growth 48h: inactive; Shiga inhibitor: inactive

How did Cc1ccc(-n2c(C)cc(C(=O)CSc3nnnn3C)c2C)cc1 do in these assays?
Cycloheximide cs: 52.9; Pf growth 96h: inconclusive; LASV entry inh: inconclusive; Pf growth 48h: inconclusive; Shiga inhibitor: 66.1; Marburg entry inh: inconclusive

How did O=C(Nc1ccc(N2CCOCC2)c(S(=O)(=O)Nc2cc(Cl)ccc2Cl)c1)c1cccnc1 do in these assays?
Cycloheximide cs: inactive; Pf growth 96h: inactive; Pf growth 48h: inactive; Shiga inhibitor: inactive

How did COC(=O)C/C=C/[C@@H](C)[C@@H](/C=N/OC[C@H]1O[C@H](c2ccccc2)C=C[C@@H]1Oc1ccc(OC)cc1)NS(=O)(=O)c1ccc(C)cc1 do in these assays?
Cycloheximide cs: inactive; Pf growth 96h: 7.4µM; LASV entry inh: inconclusive; Pf growth 48h: 12µM; Shiga inhibitor: inactive; Marburg entry inh: inconclusive

What do the screens show for `Nc1nc(-c2ccc(Cl)cc2)cn1N`?
Cycloheximide cs: inactive; Pf growth 96h: inactive; LASV entry inh: inactive; Pf growth 48h: inactive; Shiga inhibitor: inactive; Marburg entry inh: inconclusive

What do the screens show for `COc1cc(C(=O)NCC(c2ccco2)N(C)C)cc(OC)c1OC` (centres undefined)?
Cycloheximide cs: inactive; Pf growth 96h: inconclusive; LASV entry inh: inactive; Pf growth 48h: inconclusive; Shiga inhibitor: inactive; Marburg entry inh: inactive

Results for O=C(NN1c2ccccc2CCc2ccccc21)c1ccccc1Br ?
Cycloheximide cs: inactive; Pf growth 96h: 11.7µM; LASV entry inh: inactive; Pf growth 48h: inconclusive; Shiga inhibitor: inactive; Marburg entry inh: inconclusive

Results for COc1ccc(C2CC(c3cccs3)=NN2C(=O)CSc2nc(=O)n3ccc(C)cc3n2)cc1 (centres undefined) ?
Pf growth 96h: inconclusive; LASV entry inh: inactive; Pf growth 48h: 11.7µM; Marburg entry inh: inconclusive

How did CCOC(=O)Nc1ccc2c(c1)N(C(=O)CCN1CCOCC1)c1ccccc1S2 do in these assays?
Cycloheximide cs: inactive; Pf growth 96h: inconclusive; LASV entry inh: inconclusive; Pf growth 48h: 15µM!; Shiga inhibitor: inactive; Marburg entry inh: inactive

How did S=C(Nc1cccc2ccccc12)Nc1cccc2ccccc12 do in these assays?
LASV entry inh: inactive; Marburg entry inh: inconclusive

What do the screens show for `CCOC(=O)c1nn(-c2ccc(OCC)cc2)c2nc(-c3ccco3)c(C#N)c(=O)n12`?
Cycloheximide cs: inactive; Pf growth 96h: inconclusive; LASV entry inh: inactive; Pf growth 48h: 11.7µM; Shiga inhibitor: inactive; Marburg entry inh: inactive
